Results: ChEMBL document CHEMBL4513216, “Probing the Open Global Health Chemical Diversity Library for Multistage-Active Starting Points for Next-Generation Antimalarials” (ACS Infect Dis, 2020)
Hit rate of the full screen: of about 69,000 compounds, about 8,600 (12%) showed an effect of 50% or more. This is one part of a sample in which strong results are shown more often than they occur.

These compounds were tested on Plasmodium berghei (assay: Screen against P. berghei liver stage (PbLuc), transformed with Luciferase, at 10uM). Settings: tested at 10 uM.
Format: functional, HepG2
`CC(C)c1ccc(-n2ncc(C(=O)NCC3COC(C)(C)O3)c2N)cc1` (stereo unspecified) was tested, and the INHIBITION was -20.1%.
`CC(C)CNC(=O)c1sccc1-n1cnnn1` showed an INHIBITION of 32.3%.
With `CCC(=O)N1CCC2(CC1)C(c1cccnc1)CC(=O)N2CCOC` (stereo unspecified) the INHIBITION was 59.3%.
Compound `Cc1cccc(CN2CCC3(CC2)CN(c2cnn(C)c2)C(=O)CO3)n1` has an INHIBITION of 68.3%.
`COc1ccc(C2=CCN(C(=O)C3CCS(=O)(=O)C3)CC2)cc1` (stereo unspecified) showed an INHIBITION of 59.4%.
Work on `CCOc1ccccc1-c1cc(N)[nH]n1` yielded an INHIBITION of 16.2%.
With `CNC(=O)NC(=O)C(NCc1ccccc1)c1ccccc1` (stereo unspecified) the INHIBITION was 24.8%.
`O=C1[C@H]2CN(c3cnccn3)C[C@H]2CN1CC1CC1` gave an INHIBITION of 51.2%.
In the case of `CC(=O)N1CCC2(CC1)COC(COCc1ccccn1)C2` (stereo unspecified), the INHIBITION is reported as 14.6%.
`CCCc1n[nH]c(C2CN(C(=O)c3ccc[nH]3)CCO2)n1` (stereo unspecified) showed an INHIBITION of 27.8%.
`CC(C)(C)n1ncc2c1NC(=O)CSC2c1ccsc1` (stereo unspecified) was tested, and the INHIBITION was -14.7%.
With `CCc1nc(NS(=O)(=O)c2cc(C)cc(F)c2)no1` the INHIBITION was 40.9%.
For `Cn1ccnc1CCNS(=O)(=O)c1cccnc1`, the INHIBITION was 38.6%.
With `CC(=O)N1CCC(Oc2ccc(C#N)cn2)CC1` the INHIBITION was -43.5%.
For `CC(C)NC(=O)CC1COC2(CCN(Cc3cccs3)CC2)C1` (stereo unspecified), the INHIBITION was 29.9%.
`Cc1ccccc1C(C)NC(=O)CSCC#N` (stereo unspecified) gave an INHIBITION of 31.9%.
`Cc1cnn(CC2CCCCN2CC(=O)Nc2cccnc2)c1` (stereo unspecified) gave an INHIBITION of 33.4%.
`COc1ncccc1CNC(=O)c1cnc(C)cn1` was tested, and the INHIBITION was -7.7%.
`Cc1[nH]nc(-c2ccc(F)cc2)c1CC(=O)NCC1CCOCC1` was tested, and the INHIBITION was 9.55%.
For `CCS(=O)(=O)N1CCc2cc(C(=O)NC)c(NCC(C)C)nc2CC1`, the INHIBITION was -9.02%.
Compound `COc1cccc(CN2CCCCCC2c2cccc(F)c2)c1O` (stereo unspecified) has an INHIBITION of -0.29%.
`CC(C)OCCCNC(=O)CN1CCN(c2nccs2)CC1` showed an INHIBITION of -20.5%.
Compound `CC(C)N(C)C(=O)COc1ccc(-c2noc(C3CCCO3)n2)cc1` (stereo unspecified) has an INHIBITION of -59.4%.
`Cc1nc(NCCCn2cccn2)c2c(n1)c(C)nn2C` was tested, and the INHIBITION was 57.3%.
`O=C(c1ccsc1)N1CCc2ncc(Cn3cncn3)n2CC1` was tested, and the INHIBITION was 62.5%.
`N#Cc1cccc(CN2CC3(CCCCN3c3cncnc3)CC2=O)c1` (stereo unspecified) was tested, and the INHIBITION was 27.5%.
For `CC(=O)Nc1c(C)noc1C=Cc1ccc(S(=O)(=O)NC2CC2)cc1`, the INHIBITION was 47.2%.
Compound `NC(=O)c1ccc(CN2CCCC(O)C2)cc1` (stereo unspecified) has an INHIBITION of -6.32%.
`O=C(NCC1CC1)C1CCC2(CCN(C(=O)c3cccnc3)CC2)O1` (stereo unspecified) showed an INHIBITION of 6.27%.
With `c1cc(CNCc2ccnc(N3CCCC3)c2)c2c(c1)OCO2` the INHIBITION was -17.2%.
For `CCC(=O)N1CCN(C(=O)Cn2cccn2)CC1`, the INHIBITION was 27.45%.
Work on `OCCOc1ccc(NCc2cccc3cccnc23)cn1` yielded an INHIBITION of -37.7%.
In the case of `CN(C)c1ccc(C(=O)N2CCN(CC(O)C(C)(C)C)CC2)nn1` (stereo unspecified), the INHIBITION is reported as 7.12%.
`NCC1CCCCN1C(=O)Cc1cccc(Cl)c1` (stereo unspecified) gave an INHIBITION of 19%.
For `O=C(c1cccc(Cl)c1)N1CCCn2c(CN3CCCCC3)nnc2C1`, the INHIBITION was 55.2%.
With `COC(=O)c1ccc(OC)c(Cn2cc(N)cn2)c1` the INHIBITION was 18.9%.
`Cc1cnn(CC2CN(Cc3nc4ccccc4c(=O)[nH]3)CCO2)c1` (stereo unspecified) gave an INHIBITION of 29.4%.
For `CN(CCc1cccs1)C(=O)Nc1cnn(CC2CCCO2)c1` (stereo unspecified), the INHIBITION was 6.33%.
Compound `CN(C)Cc1cc(=O)n2c(n1)CN(C(=O)Cc1cccs1)CCC2` has an INHIBITION of 27.6%.
`CCOc1ccnc(N2CCN(C(=O)c3ccc(OC)cc3)CC2)n1` showed an INHIBITION of 31.9%.
Work on `Cc1nc(CN2CCN3C[C@H](Oc4cncnc4)C[C@H]3C2)cs1` yielded an INHIBITION of 88.3%.
With `CC(C)(C)C(=O)c1ccsc1NC(=O)CCNC(=O)c1ccco1` the INHIBITION was 75.8%.
In the case of `CSc1nnc(CNC(=O)Nc2ccccc2Br)n1C`, the INHIBITION is reported as 19.8%.
`CN(C)C(=O)N1CCC2(CC1)CN(Cc1ccccn1)C(=O)CO2` was tested, and the INHIBITION was 30.4%.
`COc1ccc(CC(=O)NC(C)c2nc3cccnc3n2C(C)C)cc1` (stereo unspecified) gave an INHIBITION of 90.5%.
Compound `CC(C)N1c2sc(-c3ccsc3)nc2CC1C(=O)NC1CCCC1` (stereo unspecified) has an INHIBITION of 47.5%.
`CN(C)CCN1CCOCC2(C1)CN(Cc1ccsc1)CCO2` (stereo unspecified) showed an INHIBITION of 25.6%.
`CCc1nc(C2CCCN(C(=O)c3ccccc3Cl)C2)no1` (stereo unspecified) showed an INHIBITION of 42%.
`Cc1noc(C)c1C(C)C(=O)N1CCCN(Cc2cscn2)CC1` (stereo unspecified) was tested, and the INHIBITION was 21.08%.
`COc1ccc(Cl)cc1CN(C)CC(=O)Nc1ccnn1C(C)C1CC1` (stereo unspecified) gave an INHIBITION of -75.4%.
For `CCC(=O)N1CCC2(CC1)C(=O)N(C)CCN2Cc1csc(C)n1`, the INHIBITION was 13.6%.
For `CC(=O)NCC(=O)N1C[C@@H](C)[C@@]2(CCN(c3ccsc3)C2=O)C1`, the INHIBITION was 15.9%.
Compound `NCCn1nc(C2CCN(Cc3ccc(Cl)c(Cl)c3)C2)c2nccnc21` (stereo unspecified) has an INHIBITION of 71.1%.
Work on `Cn1ccnc1CN1CCN(Cc2ccccc2)[C@@H]2CS(=O)(=O)C[C@@H]21` yielded an INHIBITION of 46.7%.
`CCC(C)C(=O)N(C)Cc1cc(F)ccc1N1CCC(OC)CC1` (stereo unspecified) gave an INHIBITION of 33.7%.
Work on `Cn1ccnc1CN1CCN(c2ccc(C#N)cc2F)CC1` yielded an INHIBITION of 53.3%.
`O=C(Cc1ccc2c(c1)CCCC2)NCCNc1cnccn1` showed an INHIBITION of 31.9%.
`O=C(CCN1C(=O)CCC1=O)NCC1(c2c(F)cccc2F)CCCC1` was tested, and the INHIBITION was 25.6%.
`CC1=N[C@@]2(CC[C@@H]3CN(S(=O)(=O)CC(C)C)C[C@@H]32)C(=O)N1CC(C)C` showed an INHIBITION of 40.4%.
`Oc1cccc(CNC2CCN(CCc3ccncc3)CC2)c1` gave an INHIBITION of 4.48%.
With `O=C(c1cc2cc(F)ccc2[nH]1)N1CCC(Nc2cccnn2)CC1` the INHIBITION was 22.3%.
`CN(C)CC(=O)NC1CC(=O)N(CCc2ccccc2)C1` (stereo unspecified) gave an INHIBITION of 11.2%.
`COc1c(CNCCNC(=O)c2cccc(C)c2)c(C)nn1C` gave an INHIBITION of 33.8%.
Compound `Cc1cnn(CC2CCCN2C(=O)c2cc(O)nc3ccccc23)c1` (stereo unspecified) has an INHIBITION of -29.8%.
`Cn1cccc1C(=O)N1CC[C@H]2[C@@H]1CCC(=O)N2c1ccccc1` showed an INHIBITION of 43.8%.
`COC(=O)C1CCCN1C(=O)c1ccc(-n2nc(C)cc2C)cc1` (stereo unspecified) showed an INHIBITION of -16.8%.
Compound `N#Cc1cccc(C(=O)N2CCCC(O)(CO)CC2)c1` (stereo unspecified) has an INHIBITION of 66.9%.
With `CCN(C)c1ncnc2c1CCN(Cc1nccs1)CC2` the INHIBITION was -37.8%.
With `CCN(CC)CCNC(=O)c1cnc(C(C)(C)C)s1` the INHIBITION was 4.88%.
With `COc1ccccc1CN1CC[C@H]2C[C@H](C(=O)N3CCCC3)O[C@H]2C1` the INHIBITION was 64.2%.
Work on `CC1=N[C@@]2(CC[C@@H]3CN(CC(C)C)C[C@@H]32)C(=O)N1C` yielded an INHIBITION of 18.5%.
With `CNC(=O)c1cc2c(nc1NCC(C)C)CCN(c1ccncn1)CC2` the INHIBITION was -38.7%.
With `Cc1cc(-c2cncnc2)nc(C2CCCN2S(C)(=O)=O)n1` (stereo unspecified) the INHIBITION was 31.3%.
Work on `O=C(CN1CCN(CC(O)C2CC2)CC1)NCc1ccc(F)cc1` (stereo unspecified) yielded an INHIBITION of 1.58%.
`Cc1nn(C)c(C)c1CC(=O)NCC1(C(N)=O)CCOCC1` was tested, and the INHIBITION was 47.7%.
For `C1CC(c2nnc(CN3CCCC3c3noc(C4CC4)n3)o2)C1` (stereo unspecified), the INHIBITION was -7.13%.
